Source: PubChem BioAssay AID652053 (Broad Institute, 2013)
The campaign covered roughly 1,300 compounds. About 930 (72%) were called active.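 Rule for the calls: active = fitted curve reaches 40% activation signal increase at or below the top valid tested concentration in every replicate test; inconclusive = replicate tests disagree in their calls; inactive = all replicate tests inactive, including effects opposite the expected signal rise.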 The set was probably picked from earlier hits. These entries were drawn from the full list. Potency and affinity values are given separately.

Experiment: suppression of miR-122 activity, Renilla luciferase sensor – cell-based, Huh7 psiCHECK-miR122, cherry-pick, dose response (AID 652053)
Conditions: Huh7 psiCHECK-miR122 Renilla luciferase reporter, 48 h; series mostly up to 35 µM; activation (miR-122 inhibition): at the top concentration

Activation (miR-122 inhibition), inactive:
CS(=O)(=O)N(CC(=O)Nc1cccc(F)c1)c1cccc([N+](=O)[O-])c1 -3.67%
Cc1c(-c2ccccc2)cn2c1-c1ccc(C)n1CC2 -6.24%
O=C(CN1CCOCC1)Nc1cc(Cl)ccc1Cl -6.17%
CCn1c(CCNC(=O)c2ccc(OC)cc2)nnc1SCC(=O)Nc1ccccc1F -10.9%
COc1cc(OC)c(-c2nc3cnccc3n2C)cc1OC -11.9%
COC(=O)c1[nH]c2c(c1C)C(=O)CC(c1ccccc1)C2 (stereo not drawn) 24.6%
CCOC(=O)c1[nH]c2c(c1C)C(=O)CC(c1ccco1)C2 (stereo not drawn) 32.4%
CCC(=O)N1[C@H](CO)[C@H](c2ccccc2)[C@@H]1CN(CC)C(=O)c1cccc(F)c1 1.39%
Cc1ccc(NCc2nnc(SCC(=O)Nc3ccccc3)n2CC2CCCO2)c(C)c1 (stereo not drawn) 25%
CC1CCN(C(=S)c2ccc(O)cc2)CC1 -8.51%
CC1CCN(S(=O)(=O)c2ccc(NC(=O)Cc3cccs3)cc2)CC1 31.5%
O=C(C[C@@H]1C[C@H]2c3cc(NS(=O)(=O)c4ccc(F)cc4)ccc3O[C@H]2[C@H](CO)O1)NCc1ccc(Oc2ccccc2)cc1 25.6%
COCC(=O)Nc1ccc2c(c1)[C@@H]1C[C@H](CC(=O)NCc3ccccc3)O[C@H](CO)[C@@H]1O2 -10.4%
C[C@@H]1CN([C@@H](C)CO)C(=O)c2cc(N(C)C)ccc2O[C@@H]1CN(C)C(=O)Nc1ccc(F)cc1 4.49%
COc1ccc(NC(=O)Nc2ccc3c(c2)CC(=O)N([C@@H](C)CO)C[C@@H](C)[C@H](CN(C)C(=O)NC(C)C)O3)cc1 -4.79%
COc1ccc(NC(=O)Nc2ccc3c(c2)CC(=O)N([C@@H](C)CO)C[C@@H](C)[C@@H](CN(C)C(=O)NC(C)C)O3)cc1 0.145%
CC(=O)c1cccc(OCC(=O)Nc2ccccc2N2CCOCC2)c1 -6.02%
COCCCn1c(=O)/c(=C\c2ccccc2OC(F)F)s/c1=C(/C#N)C(N)=O -4.42%
Cc1cc(C)c(C)c(S(=O)(=O)Nc2ccc(OCC(=O)O)cc2)c1C -10.9%
Cc1cc(O)c(C(C)C)cc1N=Nc1ccccc1C(=O)O -4.09%
Cc1ccc(C)c(S(=O)(=O)Nc2ccc(O)c3ccccc23)c1 20.6%
Cc1ccc(C(=O)Oc2ccc(C(=S)N3CCOCC3)cc2)cc1 5.32%
C=CCn1cc(C(=O)N2CCc3ccccc3C2)c(=O)c2cc(S(=O)(=O)N(CC)CC)ccc21 6.72%
CC(=O)c1cccc(NC(=O)C(C)N2CCc3ccccc3C2)c1 (stereo not drawn) 11%
Cc1ccc(CN2C(=O)C(C)(C)Oc3ccc(C(=O)N4CCCCC4)cc32)cc1 13.1%
CCc1cccc(NC(=O)Cc2cn(C)c3ccccc23)c1 8.83%
CCc1ccc(NC(=O)CN2CCc3ccccc3C2)cc1 -5.28%
Cc1noc(C)c1NC(=O)Nc1ccc2c(c1)CC(=O)N([C@@H](C)CO)C[C@H](C)[C@@H](CN(C)Cc1ccc(Cl)c(Cl)c1)O2 10.7%
